Each structure is given as a SMILES string. Active and inactive are the calls of the source. Rule for the calls: active = hit-call score of the fitted dose curve at least 0.9, where 1 is the maximum; inactive = score below 0.9.

A short description of this assay: ATG_DR4_LXR_CIS: Attagene CIS-FACTORIAL HepG2 Assay for human Liver X Receptor (LXR), DR4 submotif (AID 2282929). As to conditions: HepG2 Attagene DR4 cis-reporter, mRNA transcription; actives raise or lower the signal. The method, then: ATG_CIS is a cell-based, multiplexed-readout assay that uses HepG2, a human liver cell line, with measurements taken at 24 hours after chemical dosing in a 24-well plate.ATG_DR4_LXR_CIS is one of 52 assay component(s) measured or calculated from the ATG_CIS assay. It is designed to make measurements of mRNA induction, a form of inducible reporter, as detected with fluorescence intensity signals by Reverse transcription polymerase chain reaction (RT-PCR) and Capillary electrophoresis technology.Data from the assay component ATG_DR4_LXR_CIS was analyzed into 1 assay endpoint. This assay endpoint, ATG_DR4_LXR_CIS, was analyzed with bidirectional fitting relative to DMSO as the negative control and baseline of activity. Using a type of inducible reporter, measures of mRNA for gain or loss-of-signal activity can be used to understand the reporter gene at the transcription factor-level as they relate to the gene NR1H2 and NR1H3. Furthermore, this assay endpoint can be referred to as a primary readout, because this assay has produced multiple assay endpoints where this one serves a reporter gene function. To generalize the intended target to other relatable targets, this assay endpoint is annotated to the nuclear receptor intended target family, where the subfamily is non-steroidal.
Human liver HepG2 cells are transiently transfected with multiple reporter transcription units (MRTUs) in 6-well plates using FuGene 6 reagent (Roche; 3 ml FuGene/1 mg DNA). The MRTU constructs are regulated by a cis-regulating element (promoter). […] A major difference between the CIS and TRANS system is that in CIS activities of endogenous TFs are measured, whereas the TRANS assay evaluates changes in activities of exogenous, chimeric NR-Gal4 proteins. […] At the end of 24 hour incubation, total RNA was isolated using TriZol reagent (Invitrogen). The isolated RNA is then reverse-transcribed using oligo(dT) primer and Mo-MLV reverse transcriptase (Invitrogen) with DNAse I (Ambion) treatment for 30 min. The one-tenth of the produced cDNA was amplified by PCR using Taq DNA polymerase (Invitrogen) and two reporter sequence-specific primers. The PCR products were fluorescently labeled by primer extension with 6-arboxyfluorescein (6-FAM) 5'-labeled reporter sequence-specific primer (2 min at 95 C, 20 s at 68 C and 10 min at 72 C) and these products were digested with 5U of HpaI (New England Biolabs) for 2h at 37 C. The fragments were purified using Qiaquick PCR columns (Qiagen), analyzed on an ABI 3130xL genetic analyzer (Applied Biosystems) with peak positions identified by using a set of X-rhodamine (ROX)-labeled MapMarker1000 molecular weight standards (BioVentures). The raw capillary electrophoresis data was processed using Attagraph software (Attagene).
As to `CC1=CCC2CC1C2(C)C` (stereo not given), the result was inactive.

For the compound `CC1C(C)(C)C2=C(C(=O)CCC2)C1(C)C` (stereo not given), the result was inactive.

Consider `CCCCCCCCCCCCc1ccc(O)cc1`, for which the call was inactive.

For `CCC(C)N` (stereo not given), the compound was classed as inactive.

Turning to `CN(C)c1ccc2nc3ccc(=[N+](C)C)cc-3sc2c1`, the compound was called inactive.

As to `CCCCOCCOCCOC(C)=O`, the outcome was inactive.

Turning to `Cc1ccc(C)c(OCCCC(C)(C)C(=O)O)c1`, the outcome was inactive.

Regarding `CC(=O)OCC=C(C)C`, the result was inactive.

Consider `CC(=O)CCC=C(C)C`, for which the compound was classed as inactive.

Consider `O=C1CCCCCCCCCCCN1`, for which the call was inactive.

As for `CCCCCCCO`, the result was inactive.

On to `CCN1CCCC1=O`, for which the compound was classed as inactive.

Consider `Nc1cccc(N)n1`, for which the outcome was inactive.

Turning to `CCCCCCOC(=O)CCCCC(=O)OCCCCCC`, the call was inactive.

For orientation: AC50 means the concentration at which the activity in the assay is half-maximal. In the case of `C=C1C[C@H]2[C@@H]3C=C(C)C4=CC(=O)CC[C@]4(C)[C@H]3CC[C@]2(C)[C@@]1(OC(C)=O)C(C)=O`, the AC50 was 99.7 µM (active).

As to `CCCCCCCCCC(C)=O`, the compound was called inactive.

On to `CCC(=O)C1CC(C(C)C)CC=C1C` (stereo not given), for which the result was inactive.

Consider `CCOC(=O)[C@H](O)[C@@H](O)C(=O)OCC`, for which the compound was called inactive.

With `COC(Cc1ccccc1)OC`, the compound was classed as inactive.

Regarding `CCCC/C=C/C=C\C=O`, the AC50 was 135 µM (active).

With `CCCC=C(C=O)CC`, the compound was called inactive.

Regarding `CC(C=O)c1ccccc1` (stereo not given), the call was inactive.

As for `CCOC(=O)CC(=O)c1ccccc1`, the result was inactive.

As for `COc1ccc(C(=O)/C(Br)=C\C(=O)O)cc1`, the AC50 was 27.8 µM (active).

For `O=C(C=Cc1ccccc1)OCCc1ccccc1`, the AC50 was 24.8 µM (active).

With `CCOC(=O)c1ccc(C)cc1`, the compound was called inactive.

On to `CC1=NN(c2ccc(S(=O)(=O)O)cc2)C(=O)C1N=Nc1ccccc1` (stereo not given), for which the compound was called inactive.

For the compound `O=C(O[C@@H]1Cc2c(O)cc(O)cc2O[C@@H]1c1cc(O)c(O)c(O)c1)c1cc(O)c(O)c(O)c1`, the result was inactive.

For the compound `N=C1C=CC(=C(c2ccc(N)cc2)c2ccc(N)cc2)C=C1`, the AC50 was 27.6 µM (active).

As to `CO[Si](CCCS)(OC)OC`, the compound was called inactive.

In the case of `Oc1ccc(-c2ccccc2)c(Cl)c1`, the compound was called inactive.

`CCC(C)(O)CCCC(C)C` (stereo not given): the compound was called inactive.

Take `CC(C)(C)N`: the result was inactive.

As to `CC(c1cc(C(C)(C)C)cc(C(C)(C)C)c1O)c1cc(C(C)(C)C)cc(C(C)(C)C)c1O`, the result was inactive.

With `CC1(C)CCC[C@]2(C)[C@H]3CC(=O)O[C@]3(C)CC[C@@H]12`, the compound was called inactive.

Regarding `Cc1cc(C)c(C=O)c(C)c1`, the compound was called inactive.

For `CC(C)c1cc(C(C)C)cc(C(C)C)c1`, the half-maximal activity concentration (AC50) is 25.9 µM (active).

Take `Oc1c(Cl)cc(Cl)c(Cl)c1Cl`: the result was inactive.

For the compound `c1ccc2cnccc2c1`, the compound was classed as inactive.

Turning to `CC1CCC(=O)C1=O` (stereo not given), the outcome was inactive.
